From article PMC10668032, “Altered binding affinity of SIX1-Q177R correlates with enhanced WNT5A and WNT pathway effector expression in Wilms tumor” come the findings set out here.

In all, about 33,000 sequences were measured (“e-score”: median about -0.05, highest 2% from about 0.38 on). The list comes from a sample in which the highest values are over-represented; it also holds similar and randomly drawn sequences.

The test concerns the target T1, SIX1-Q177R homeodomain (human, UniProt Q15475 108-198, Q177R).
T1 sequence: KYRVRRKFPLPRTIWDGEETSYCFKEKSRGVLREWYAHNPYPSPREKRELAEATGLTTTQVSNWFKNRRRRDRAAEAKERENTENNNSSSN
Kind of test: universal protein binding microarray; Universal all-10-mer PBM (8x60K, AMADID 030236), 300 nM GST-tagged protein, Alexa Fluor 488 anti-GST; buffer, salt, pH and temperature not stated (as in Berger); high values mean tight binding. The note with it: protein: ivt; tags: N-terminal GST; dsDNA, one strand shown. The procedure, abridged:
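GST-tagged homeodomains were made by in vitro transcription/translation and quantified by anti-GST western blot against a recombinant GST standard curve. They were applied in duplicate at 300 nM final concentration to universal 'all 10-mer' protein binding microarrays (8×60K format). Binding was quantified as 8-mer E-scores with the Universal PBM Analysis Suite.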
Consider TGTCCACA, for which the binding signal worked out at 0.205 ± 0.0326 E-score.

On to GGTTGCAC, for which the binding signal stood at 0.183 ± 0.0188 E-score.

As to ACACACGA, the binding signal was found to be 0.251 ± 0.0465 E-score.

CGACTAAC: the binding signal was found to be 0.192 ± 0.0385 E-score.

With AAGGAGTA, the binding signal stood at 0.158 ± 0.0662 E-score.

As for ACACTGCT, the binding signal came out at 0.339 ± 0.0327 E-score.

GGATCCAA: the binding signal came to 0.201 ± 0.0192 E-score.

Consider TCAGAACA, for which the binding signal turned out to be 0.228 ± 0.00667 E-score.

In the case of GAGCACCC, the binding signal was 0.283 ± 0.0502 E-score.

On to GGGAGTAA, for which the binding signal came out at 0.225 ± 0.0261 E-score.

As for CATTACTC, the binding signal turned out to be 0.173 ± 0.0527 E-score.

For CCCTCGGA, the binding signal amounted to 0.19 ± 0.012 E-score.

In the case of ACCTGTAT, the binding signal turned out to be 0.17 ± 0.00632 E-score.

As to CCGGATCG, the binding signal was found to be 0.199 ± 0.0134 E-score.

With GTACTGAC, the binding signal was determined as 0.172 ± 0.0189 E-score.

Take CACACCCA: the binding signal was found to be 0.382 ± 0.038 E-score.

Take ACGGTGTC: the binding signal is 0.4875 ± 0.00246 E-score.

For the sequence AGGGGGAT, the binding signal amounted to 0.23 ± 0.0203 E-score.

Regarding GAGTGTGC, the binding signal was found to be 0.184 ± 0.00494 E-score.

With ACCGCACA, the binding signal came out at 0.232 ± 0.00335 E-score.

In the case of ACACTCGC, the binding signal worked out at 0.385 ± 0.0258 E-score.

As for ACACCTTG, the binding signal turned out to be 0.44 ± 0.00935 E-score.

Take ACCAGACA: the binding signal came out at 0.234 ± 0.0203 E-score.

As to ATGTGTCG, the binding signal was found to be 0.188 ± 0.0615 E-score.

Consider TGTAGAAA, for which the binding signal is 0.225 ± 0.0216 E-score.

On to CGAATCCG, for which the binding signal came to 0.166 ± 0.0303 E-score.

On to CAGAGCAC, for which the binding signal is 0.19 ± 0.0352 E-score.

With TGTCGACA, the binding signal was 0.25 ± 0.0489 E-score.

As to AATATACA, the binding signal was 0.18 ± 0.0323 E-score.

For the sequence CCGGGATC, the binding signal was 0.164 ± 0.0362 E-score.

As to ACGCGGTG, the binding signal amounted to 0.334 ± 0.012 E-score.

GAGTGACA: the binding signal turned out to be 0.242 ± 0.00566 E-score.

As to CCCCGACA, the binding signal turned out to be 0.324 ± 0.012 E-score.

For the sequence AGGTGTGA, the binding signal is 0.4098 ± 0.00286 E-score.

For ACACCATC, the binding signal turned out to be 0.4671 ± 0.000891 E-score.

As for ACCTCAAC, the binding signal amounted to 0.27 ± 0.0213 E-score.

Regarding CGGACGAC, the binding signal came to 0.152 ± 0.037 E-score.

GCTAACAC: the binding signal was 0.417 ± 0.0145 E-score.

As to AACACATA, the binding signal was 0.17 ± 0.0243 E-score.

Take CACTATTA: the binding signal was 0.158 ± 0.0138 E-score.

Regarding CACCCACG, the binding signal is 0.275 ± 0.0113 E-score.

Turning to TGCGTACA, the binding signal stood at 0.18 ± 0.00951 E-score.

Regarding CCGATCCA, the binding signal was 0.188 ± 0.0051 E-score.

For the sequence GTGTGAAA, the binding signal worked out at 0.356 ± 0.00667 E-score.

Consider CAGCGGGG, for which the binding signal was 0.194 ± 0.00852 E-score.

For ACGACACG, the binding signal is 0.426 ± 0.0132 E-score.

Regarding CACCCTAC, the binding signal stood at 0.387 ± 0.01 E-score.

As for CAGCTACA, the binding signal was 0.191 ± 0.0188 E-score.

With CGATGTAC, the binding signal stood at 0.254 ± 0.0159 E-score.

As for AGGTGTCA, the binding signal came to 0.4862 ± 0.000651 E-score.

Turning to CCGGTTAC, the binding signal was 0.1852 ± 0.000205 E-score.

With AGTGTTAG, the binding signal was determined as 0.394 ± 0.00412 E-score.

Regarding GTGTAATA, the binding signal is 0.451 ± 0.00861 E-score.

Take GATTACCC: the binding signal stood at 0.175 ± 0.0203 E-score.

Regarding CCCCACTC, the binding signal is 0.18 ± 0.00661 E-score.

Consider GGGTGTAC, for which the binding signal came to 0.4828 ± 0.00134 E-score.

On to CGAACACC, for which the binding signal is 0.4736 ± 0.00203 E-score.

Take CACCCCAA: the binding signal is 0.336 ± 0.0263 E-score.

For CACCATGG, the binding signal came to 0.343 ± 0.0218 E-score.

On to CACACGCG, for which the binding signal was found to be 0.296 ± 0.0321 E-score.

As for AATACACG, the binding signal worked out at 0.379 ± 0.0262 E-score.

As for CTGTACCC, the binding signal worked out at 0.183 ± 0.0197 E-score.

On to GGGAGTTA, for which the binding signal was 0.2077 ± 0.00099 E-score.

As for CGTGTAAC, the binding signal turned out to be 0.43 ± 0.0129 E-score.

Turning to TCATAACA, the binding signal came to 0.23 ± 0.0137 E-score.

For CACCTTGA, the binding signal turned out to be 0.177 ± 0.00756 E-score.

On to ATCCCGGG, for which the binding signal came out at 0.209 ± 0.0458 E-score.

For the sequence CCTTGACC, the binding signal stood at 0.172 ± 0.00687 E-score.

For ATCACCCC, the binding signal came out at 0.204 ± 0.0194 E-score.

In the case of ACCCCGAC, the binding signal stood at 0.265 ± 0.018 E-score.

Take CCGAGCAC: the binding signal was determined as 0.178 ± 0.0032 E-score.

Regarding ACCCGCCT, the binding signal came to 0.206 ± 0.00671 E-score.

Regarding AGTGTTGG, the binding signal worked out at 0.3564 ± 0.000735 E-score.

Take CGGTGTAC: the binding signal is 0.4872 ± 0.00266 E-score.

On to GCACAACA, for which the binding signal was 0.156 ± 0.0323 E-score.

TCGGTGCA: the binding signal was 0.232 ± 0.0114 E-score.

Take CACCAGGG: the binding signal is 0.284 ± 0.0249 E-score.

Turning to GTAACATA, the binding signal was found to be 0.196 ± 0.0373 E-score.

As for GGTTTAAC, the binding signal stood at 0.1932 ± 0.000396 E-score.

Take GCACCGCA: the binding signal came out at 0.169 ± 0.0396 E-score.

As for AAACCACA, the binding signal was 0.2156 ± 0.00176 E-score.

Take ATACGACA: the binding signal turned out to be 0.18 ± 0.0318 E-score.

As to CCTGATAC, the binding signal is 0.202 ± 0.0295 E-score.

As to GAATTACA, the binding signal is 0.22 ± 0.0378 E-score.

For the sequence CCCGGATA, the binding signal is 0.164 ± 0.0511 E-score.

GGATACCA: the binding signal was found to be 0.327 ± 0.00751 E-score.

Turning to GAGGGATC, the binding signal is 0.213 ± 0.0344 E-score.

Consider GATATCCC, for which the binding signal amounted to 0.193 ± 0.0406 E-score.
